Measurements from PubChem BioAssay (NCATS).
Activity calls are given as the source filed them. The rule behind the calls is not given here.

Assay: Immunotoxin (HA22) sensitization/mitigation study. Vehicle arm (PBS) (AID 1159510)
Settings: cancer cells viability with PBS vehicle (HA22 study); series mostly up to 46.1 µM
Potency is the fitted concentration of half-maximal effect.

Row | SMILES | Potency
1 | CC[C@@H]1C(=O)N(C)c2cnc(Nc3ccc(C(=O)NC4CCC(N5CCN(CC6CC6)CC5)CC4)cc3OC)nc2N1C(C)C (some centres not stated) | 0.0132 µM (active)
2 | O=C(O)c1ccc(-c2c[nH]c3ccc(-c4ccccc4)cc23)cc1C1CCCC1 | inactive
3 | CCC[C@H](NC(=O)C(C#N)=Cc1cccc(Br)n1)c1ccccc1 | 1.05 µM (active)
4 | CN1CCN(c2cc(C(=O)Nc3ccc4c(c3)-c3c(c(C(N)=O)nn3-c3ccc(F)cc3)CC4)c(Cl)cn2)CC1 | 26.4 µM (active)
5 | CCC(=C(c1ccccc1)c1ccc(OCCN(C)C)cc1)c1ccccc1 | 23.5 µM (active)
6 | Cc1ccccc1C(C(=O)NC1CCCC1)N(C(=O)Cn1cnc2ccccc21)c1cccc(F)c1 (configuration not stated) | 23.5 µM (active)
7 | NC(=O)c1c(OCc2c(F)cc(Br)cc2F)nsc1NC(=O)NCCCCN1CCCC1 | 23.5 µM (active)
8 | CC1(C)CCC(c2ccc(Cl)cc2)=C(CN2CCN(c3ccc(C(=O)NS(=O)(=O)c4ccc(N[C@H](CCN5CCOCC5)CSc5ccccc5)c(S(=O)(=O)C(F)(F)F)c4)cc3)CC2)C1 | 0.332 µM (active)
9 | CCCCOCCOc1nc(-c2ccc(C(=O)O)c(F)c2)sc1C | 0.0017 µM [activator] (active)
10 | CCCn1c(=O)c2[nH]c(C34CC5CC3C[C@@H](C5)C4)nc2n(CCC)c1=O | 16.6 µM (active)
11 | C/C(=C\C(=O)Nc1ccccc1C(=O)O)c1ccc2ccccc2c1 | 16.6 µM (active)
12 | Cc1cnc(-c2cnc(NCCNc3ccc(C#N)cn3)nc2-c2ccc(Cl)cc2Cl)[nH]1 | 0.935 µM (active)
